Source: PubChem BioAssay
MITF inh = human MITF inhibition, primary screen | AlphaScreen MITF homodimerization, bead proximity signal | inhibition, % at 2.6 µM | 650,000 tested, 0.91% active | AID 1259374; in the data active = inhibition above about 50%;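 note: 0% = vehicle wells with protein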
Target sequence (O75030 whole entry, looked up): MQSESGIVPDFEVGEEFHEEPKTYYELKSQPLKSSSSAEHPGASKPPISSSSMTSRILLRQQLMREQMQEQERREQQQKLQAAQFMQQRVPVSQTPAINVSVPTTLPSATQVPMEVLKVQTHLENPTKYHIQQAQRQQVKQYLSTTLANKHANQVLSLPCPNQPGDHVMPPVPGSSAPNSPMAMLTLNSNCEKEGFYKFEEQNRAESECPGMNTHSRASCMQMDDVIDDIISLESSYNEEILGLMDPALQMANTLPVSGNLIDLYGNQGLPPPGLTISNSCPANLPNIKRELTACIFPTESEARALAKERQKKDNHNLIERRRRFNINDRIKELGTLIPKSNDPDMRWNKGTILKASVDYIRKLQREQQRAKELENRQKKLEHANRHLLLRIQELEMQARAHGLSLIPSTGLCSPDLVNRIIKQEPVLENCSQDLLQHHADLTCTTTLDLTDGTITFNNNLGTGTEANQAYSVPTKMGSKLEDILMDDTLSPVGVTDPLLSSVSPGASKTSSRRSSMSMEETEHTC
GPR151 ag = activators of human GPR151. Q8TDV0. 650,000 tested, 1% active. activation, % at 11.2 µM. PathHunter beta-arrestin GPR151 cells, luminescence; in the data active = activation above about 4.9%;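 note: 0% = median of compound wells and 100% = cells with positive control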
TEAD-YAP inh = TEAD-YAP interaction inhibition. HEK-TIYL cells, TEAD-Gal4/YAP UAS-luciferase luminescence. inhibition, % at 9.12 µM. 640,000 tested, 1.4% active. AID 1259422; in the data active = inhibition above about 32%;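 note: 0% = median of test compound wells and 100% = reference inhibitor wells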
FBW7 activator = human FBW7 E3 ligase activation, primary screen | AlphaScreen FBW7–phospho-cyclin E peptide binding, activator screen | normalized activity (activation), % at 26.1 µM | 650,000 tested, 0.13% active | AID 1259310; in the data active = normalized activity above about 1.9%;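 note: purified mutant Fbw7 with reduced substrate affinity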
The depositor's hits bear a star. Compounds with a hit are over-represented: about 3.5% of the library has one in this group of screens.

`O=C(CC(SCc1ccco1)c1ccc(C(F)(F)F)cc1)c1ccco1` (configuration not stated) gave MITF inh 11.9, GPR151 ag -1.7, TEAD-YAP inh -2.9 and FBW7 activator 1.3.
Screening COc1ccc(N2CCN(CC(=O)N3c4ccccc4CC3C)CC2)cc1 (configuration not stated) returned MITF inh 64.8*, GPR151 ag 0.9, TEAD-YAP inh 4.5 and FBW7 activator 0.8.
COc1ccc(CC(=O)NCC2(c3ccc(F)cc3)CC2)cc1OC was read as MITF inh -11.1, GPR151 ag -0.6, TEAD-YAP inh 1.6 and FBW7 activator -0.3.
For O=C1NC(=S)NC(=O)C1=Cc1cc(Cl)ccc1OCc1ccc([N+](=O)[O-])cc1 the results were MITF inh -9.9, GPR151 ag 1.2, TEAD-YAP inh -30.8 and FBW7 activator 0.0.
COc1ccc(S(=O)(=O)Nc2cccc(N(C)S(C)(=O)=O)c2)c(Cl)c1Cl was read as MITF inh 4.6, GPR151 ag -1.5, TEAD-YAP inh 9.0 and FBW7 activator -0.2.
`Cc1ccc(C)c(Nc2cc(C)nc(-c3ccccc3O)n2)c1` gave MITF inh -9.6, GPR151 ag 0.1, TEAD-YAP inh 40.9* and FBW7 activator -0.2.
`Cc1noc(C)c1CC(=O)NCC1Cc2c(ccc3cc(-c4cccnc4)ccc23)O1` (configuration not stated) gave MITF inh -0.8, GPR151 ag 0.6, TEAD-YAP inh -17.2 and FBW7 activator -0.1.
Screening Oc1cccc(Nc2nc(-c3cccnc3)cs2)c1 returned MITF inh 9.1, GPR151 ag -2.1, TEAD-YAP inh 44.8* and FBW7 activator -0.2.
For CC1=NOC(=O)/C1=C/c1ccc(OCc2ccc(Cl)cc2)cc1 the results were MITF inh 56.5*, GPR151 ag -2.4, TEAD-YAP inh -42.0 and FBW7 activator 0.1.
`CC(=O)c1c(C)[nH]c(C(=O)Nc2ccc(C)cn2)c1C` gave MITF inh 0.8, GPR151 ag -1.1, TEAD-YAP inh 53.0* and FBW7 activator 0.0.
NC(=O)c1ccc(-c2nc(NCCc3ccc(O)cc3)c3ncn(-c4ccccc4)c3n2)cc1 was read as MITF inh -4.4, GPR151 ag -0.9, TEAD-YAP inh 66.1* and FBW7 activator 0.2.
CC(C)(C)C(=O)Nc1ccc2oc(-c3cncc(Br)c3)nc2c1 was read as MITF inh 7.5, GPR151 ag 1.5, TEAD-YAP inh 34.7* and FBW7 activator 0.3.
CCCCCCOC(=O)C1=C(C)NC(=O)NC1c1ccc(OC)cc1 (configuration not stated) was read as MITF inh -3.8, GPR151 ag 1.5, TEAD-YAP inh 5.0 and FBW7 activator -0.2.
For COc1ccc(N(CC(=O)N(C)Cc2ccccc2)S(=O)(=O)c2ccccc2)cc1 the results were MITF inh 12.7, GPR151 ag 0.6, TEAD-YAP inh 6.5 and FBW7 activator 0.1.
For CC(C)=C1C(=O)NN(c2ccc(I)cc2)C1=O the results were MITF inh 2.6, GPR151 ag 1.3, TEAD-YAP inh -1.2 and FBW7 activator 0.3.
`CC(C)CS(=O)(=O)C1=NSC2=NC(=O)/C(=C\c3ccc(Br)o3)C(=N)N21` gave MITF inh 76.9*, GPR151 ag -1.0, TEAD-YAP inh 5.1 and FBW7 activator -0.4.
Screening CC1Cc2ccccc2N1C(=O)COC(=O)c1ccc(S(C)(=O)=O)c([N+](=O)[O-])c1 (configuration not stated) returned MITF inh 12.4, GPR151 ag 0.1, TEAD-YAP inh 15.3 and FBW7 activator 0.4.
CS(=O)(=O)C1=NSC2=NC(=O)/C(=C\c3ccc(SCc4ccco4)o3)C(=N)N21 was read as MITF inh 72.3*, GPR151 ag -0.4, TEAD-YAP inh 1.0 and FBW7 activator -1.4.
CN=c1scc(C)n1/N=C/c1ccc(O)c(O)c1O was read as MITF inh 12.6, GPR151 ag -0.3, TEAD-YAP inh 17.9 and FBW7 activator -0.5.
Cc1csc(-c2cnc3ccc(NCCCO)nn23)c1 was read as MITF inh 15.8, GPR151 ag 0.9, TEAD-YAP inh 34.4* and FBW7 activator 0.2.
O=[N+]([O-])c1cc2c(cc1CN1CCN(c3cccc(Cl)c3)CC1)OCO2 was read as MITF inh 10.1, GPR151 ag 0.5, TEAD-YAP inh 5.4 and FBW7 activator 0.1.
Cc1nc(NC(=O)c2ccco2)ccc1I was read as MITF inh 6.5, GPR151 ag -6.7, TEAD-YAP inh 38.5* and FBW7 activator 0.1.
Screening CC(C)(C)c1ccc(OCCON2C(=O)CCC2=O)c(Cl)c1 returned MITF inh -27.8, GPR151 ag 3.3, TEAD-YAP inh 2.1 and FBW7 activator -0.1.
For O=C(Nc1ccc2c(c1)OCCO2)c1ccc2ccccc2c1 the results were MITF inh 6.5, GPR151 ag -7.2, TEAD-YAP inh 87.1* and FBW7 activator 0.4.
For O=C(N/N=C/c1ccc(Br)cc1)c1ccc(O)cc1 the results were MITF inh 4.3, GPR151 ag -0.7, TEAD-YAP inh -17.8 and FBW7 activator 0.0.
`CN1CCN(C(c2ccc(N(C)C)cc2)c2nnnn2C2CCCC2)CC1` (configuration not stated) gave MITF inh 5.2, GPR151 ag -0.7, TEAD-YAP inh 51.2* and FBW7 activator 0.0.
For Oc1ccccc1/C=N\Nc1ccccn1 the results were MITF inh 81.8*, GPR151 ag 1.5, TEAD-YAP inh -69.7 and FBW7 activator -0.9.
Screening Cc1ccccc1-c1cc(=O)c2cc(NC(=O)c3ccncc3)ccc2o1 returned MITF inh -6.8, GPR151 ag -0.4, TEAD-YAP inh -12.2 and FBW7 activator 0.0.
Screening O=C(Nc1ccc2c(c1)OCO2)c1ccnc(N2CCN(Cc3ccc4c(c3)OCO4)CC2)c1 returned MITF inh 17.7, GPR151 ag -1.1, TEAD-YAP inh 5.5 and FBW7 activator -0.2.
CCN(CC(=O)Nc1ccccc1C(=O)OC)S(=O)(=O)c1ccc(Cl)cc1 was read as MITF inh 22.6, GPR151 ag -0.3, TEAD-YAP inh 3.3 and FBW7 activator 0.0.
Cc1nc(C)n(-c2ccc(Nc3nccc(-c4cc(F)cc(N5CCCC5)c4)n3)cc2)n1 was read as MITF inh -2.6, GPR151 ag -0.1, TEAD-YAP inh 1.0 and FBW7 activator 0.0.
c1ccc(-c2cc(N3CCCCC3)nc(-c3cccnc3)n2)nc1 was read as MITF inh 4.1, GPR151 ag 1.1, TEAD-YAP inh 18.0 and FBW7 activator 0.1.
For Cc1ccc(-c2noc(CCCC(=O)Nc3ccc(F)cc3)n2)cc1 the results were MITF inh -4.3, GPR151 ag -1.3, TEAD-YAP inh 4.3 and FBW7 activator 0.0.
For O=C1CCC(=O)N1CNC1CCCCC1 the results were MITF inh -9.8, GPR151 ag 1.6, TEAD-YAP inh 4.7 and FBW7 activator 0.1.
Screening CCN(CCO)c1ccc(NC(=S)Nc2ccc(OC)cc2)cc1 returned MITF inh -1.9, GPR151 ag -2.1, TEAD-YAP inh -30.9 and FBW7 activator -0.5.
